ERa SRC1 pot = enhances coactivator binding to human estrogen receptor alpha; TR-FRET ERalpha-LBD/SRC-Cy5 coactivator binding, 2 h; 100 = basal binding, no effect; coactivator binding (% of control), % at 25.6 µM; hit rate 1.3% among 86,000; AID 639; P03372; in the data active means activity above about 200%;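 further: binding measured in presence of low estradiol as agonist stimulus; 0% = peptide alone without receptor and 100% = receptor with peptide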
Target sequence (P03372 whole entry, looked up, the tested form may be a part): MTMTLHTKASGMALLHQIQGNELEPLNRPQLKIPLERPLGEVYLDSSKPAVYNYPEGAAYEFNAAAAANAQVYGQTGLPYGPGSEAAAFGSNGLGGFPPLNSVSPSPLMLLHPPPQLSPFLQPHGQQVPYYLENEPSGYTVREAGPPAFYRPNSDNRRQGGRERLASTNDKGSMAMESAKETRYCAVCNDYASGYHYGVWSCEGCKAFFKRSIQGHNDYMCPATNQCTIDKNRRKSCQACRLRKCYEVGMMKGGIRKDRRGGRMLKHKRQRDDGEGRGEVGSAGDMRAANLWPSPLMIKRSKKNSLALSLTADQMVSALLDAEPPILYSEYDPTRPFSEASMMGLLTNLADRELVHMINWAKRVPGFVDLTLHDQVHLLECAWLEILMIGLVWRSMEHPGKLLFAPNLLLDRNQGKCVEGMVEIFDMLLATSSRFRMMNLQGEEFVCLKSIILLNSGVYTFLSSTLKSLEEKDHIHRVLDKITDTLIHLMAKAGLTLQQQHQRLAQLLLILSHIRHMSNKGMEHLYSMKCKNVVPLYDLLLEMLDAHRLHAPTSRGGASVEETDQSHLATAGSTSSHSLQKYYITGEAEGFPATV
ERa coact inh = ER-alpha (human) coactivator binding inhibition; P03372; TR-FRET ER-alpha LBD / SRC-1 peptide, estradiol-bound; inhibition, % at 25.6 µM; hit rate 1.7% among 86,000; AID 629; in the data active means inhibition above about 50%;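 further: 0% = receptor plus peptide control and 100% = peptide only without receptor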
ERb coact inh = ER-beta (human) coactivator binding inhibition | TR-FRET ER-beta LBD / SRC1-Cy5 peptide binding; receptor agonist-loaded with 1 µM estradiol | inhibition, % at 25.6 µM | hit rate 1.3% among 86,000 | AID 633;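 active means compounds whose percent inhibition of the receptor-coactivator binding signal exceeds about 50% in the single-dose screen, limit read from the data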;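 further: 0% = receptor plus peptide wells without compound and 100% = peptide-only wells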
NFkB transloc inh = blocks IL-1B driven NFkB nuclear translocation in HUVEC cells | HUVEC IL-1B NFkB p65 nuclear translocation imaging | inhibition, % at 2 µM | hit rate 0.43% among 94,000;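 active means inhibition above about 30% together with a positive call from visual inspection of the well image, limit read from the data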;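 further: nuclear over cytoplasmic p65 intensity ratio measured by imaging; 0% = IL-1B stimulated DMSO wells and 100% = unstimulated DMSO wells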
HUVEC tox IL1B = toxic to HUVEC cells under IL-1B stimulation | HUVEC cell count loss, Hoechst imaging, IL-1B stimulated | cell count reduction, % at 2 µM | hit rate 0.41% among 94,000;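 active means cell count reduction more than 3 SD above the screen-wide mean, cut at about 70% in these data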;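 further: normalized per plate to untreated control cells as the no-loss baseline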
NFkB transloc pot = enhances IL-1B driven NFkB nuclear translocation. HUVEC IL-1B NFkB p65 nuclear translocation imaging. activation, % at 2 µM. hit rate 0.3% among 94,000. AID 819;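 active means activation above 40%, about the mean plus 3 SD, also judged a hit on visual image review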;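 further: percent activation is computed from the nuclear over cytoplasmic p65 intensity ratio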
* hit, by the source's call; . = not tested or not shown; [ ] = remark or other dose. Most compounds without a hit are left out; they make up all but 3.6% or so of the library.

SMILES | ERa SRC1 pot | ERa coact inh | ERb coact inh | NFkB transloc inh | HUVEC tox IL1B | NFkB transloc pot
COc1ccccc1NS(=O)(=O)c1ccc2c(c1)n(C)c(=O)n2C | . | . | . | 1 | -9 | -1
N#Cc1cc2c(=O)n3ccccc3nc2n(CC2CCCO2)c1=N (stereo unspecified) | 88 | 16 | 37 | -5 | -31 | 5
Cn1c(=O)c2c(n(C)c1=O)=NC1(CCCCC1)ON=2 | 94 | 8 | 2 | -9 | 20 | 9
O=C(c1cc(-c2ccco2)on1)N1CCc2ccccc2C1 | 91 | 58* | 51* | 0 | -12 | 0
COc1ccccc1N1CCN(CC(=O)Nc2cc(C)nn2-c2nc(C)cc(C)n2)CC1 | 105 | -21 | -15 | . | . | .
COc1cc(NC(=O)CSc2nnc(-c3ccncc3)n2C2CCCCC2)ccc1NC(=O)c1ccco1 | . | . | . | -18 | 0 | 18
CNc1nc(C)c(C(=O)c2ccc(Cl)cc2)s1 | . | . | . | -8 | 7 | 8
NC(=O)C1(N2CCCCC2)CCN(CC(=O)Nc2cc(Cl)ccc2Cl)CC1 | 101 | 1 | -1 | 99* | 80* | -99
CN(C=O)CP(=O)(O)CCN1CCCC1=O | 97 | 1 | 21 | -4 | -2 | 4
COCCCn1c(=N)c(C(=O)NCc2ccc3c(c2)OCO3)cc2c(=O)n3ccccc3nc21 | 71 | 19 | 16 | -16 | -4 | 16
Nc1ccc2oc(-c3ccc4nc[nH]c4c3)nc2c1 | 33 | 77*[fluorescence artefact?] | 30 | -6 | 26 | 5
CN(C)c1ccc(C=C2C(=O)OC(C)(C(C)(C)C)OC2=O)cc1 (stereo unspecified) | . | . | . | 0 | -2 | -1
COc1ccc(-c2nc(N3CCCC3)nc3nn4c(C)cc(C)nc4c23)cc1 | 123 | 12 | -3 | . | . | .
Cc1ccc(S(=O)(=O)N2CCN(c3nc4ccccc4nc3-n3nc(C)cc3C)CC2)cc1 | 185 | 9 | -9 | -10 | -37 | 10
CNC(=O)CSc1nc2c(c(=O)n(C)c(=O)n2C)n1Cc1ccc(C)cc1 | 201* | 15 | 0 | -12 | -6 | 12
COC(=O)c1ccc2c(c1)C(C)(C)C(/C=C/c1ccc(O)cc1)=[N+]2C | . | . | . | 34* | -6 | -34
Cc1ccc2[nH]c(=O)c(CN(Cc3ccccc3)Cc3nnnn3C3CCCC3)cc2c1 | 99 | 9 | 8 | 1 | 72* | -1
COc1cc2c3c(c1)/C(=C1/SC(NC(C)=O)=NC1=O)C(=O)N3C(C)(C)C=C2C | 49 | 77*[fluorescence artefact?] | 54* | 2 | -9 | -2
CN(Cc1ccc(O)cc1)C1CCCCC1 | 100 | -5 | 3 | 2 | 13 | -2
Cc1ccc(NC(=S)NCC2CCCO2)cc1C (stereo unspecified) | 99 | -9 | 0 | 11 | 91* | -11
Cc1nn(-c2ncc(C(F)(F)F)cc2Cl)c(=O)n1-c1ccccc1Cl | 108 | 0 | -3 | 31* | 19 | -31
Cc1nc(-n2ncc(C#N)c2N)c2c3c(sc2n1)CCC3 | 208*[fluorescence artefact?] | 67*[fluorescence artefact?] | 55*[fluorescence artefact?] | -28 | 8 | 28
CCOC(=O)C1=C(O)/C(=C/c2cn(CC(=O)NCC3CCCO3)c3ccccc23)SC1=Nc1ccc(C)cc1 (stereo unspecified) | 56 | 78* | 45 | 13 | 8 | -13
Cc1ccc2nc(NC(=O)c3ccco3)sc2c1 | 106 | -5 | -7 | -12 | 9 | 12
CCN(CC)Cc1c(O)ccc2c(=O)c(-c3ccc4c(c3)OCCO4)coc12 | 96 | 3 | -10 | 2 | -12 | -2
SMILES | ERa SRC1 pot | ERa coact inh | ERb coact inh | NFkB transloc inh | HUVEC tox IL1B | NFkB transloc pot
Cc1cc2cc(CNC(=O)c3cccs3)ccc2n1C | 65 | 75*[fluorescence artefact?] | 47 | . | . | .
CCc1cc2c(=O)c(-c3ccc4c(c3)OCCO4)coc2cc1OC(=O)c1ccco1 | 213*[fluorescence artefact?] | 70*[fluorescence artefact?] | 58*[fluorescence artefact?] | -8 | -16 | 8
CC(C)Oc1ccc(CSc2nnc3n(C)c(=O)c4c5c(sc4n23)CCCC5)cc1 | 104 | -5 | -6 | -25 | 4 | 25
Cn1c(SCC(=O)N2CCOCC2)nc2cccnc21 | 435*[fluorescence artefact?] | 19 | 22 | 1 | 6 | -1
CCC(C)C(NC(=O)C(N)CC(C)C)C(=O)NC(CCC(=O)OCc1ccccc1)C(N)=O (stereo unspecified) | 211* | -1 | -3 | -32 | -4 | 32
Cc1c(Br)c([N+](=O)[O-])nn1CC(=O)NCc1cccs1 | . | . | . | 14 | 4 | -14
COC(=O)CCC(NC(=O)OCc1ccccc1)C(=O)NC(CC(C)C)C(=O)OC (stereo unspecified) | 105 | -3 | -4 | 3 | 21 | -3
COC(=O)c1ccc2nc(C)c(C)nc2c1 | . | . | . | -2 | 4 | 2
CCC(C)Sc1nc2c(cnn2-c2ccc(C)cc2)c(=O)[nH]1 (stereo unspecified) | 526*[fluorescence artefact?] | 4 | 43 | 12 | 8 | -12
N#Cc1nc(-c2ccc(OCc3ccccc3)cc2)oc1NCCN1CCOCC1 | 235*[fluorescence artefact?] | 11 | 8 | -1 | 6 | 1
CSc1nncn1/N=C/c1cc(Cl)ccc1F | 113 | 3 | 1 | -4 | 22 | 4
CCOC(=O)c1c(C)[nH]c(C)c1C(=O)COC(=O)CCOc1ccccc1OC | 80 | 21 | 58* | -5 | -161 | 5
Cc1cc(Cn2ccnc2)c(C)cc1Cn1ccnc1 | 99 | -5 | -8 | 3 | 0 | -3
O=C(CCSc1nc(-c2ccco2)cc(C(F)(F)F)n1)NCc1ccccn1 | 110 | -1 | -1 | -1 | -15 | 1
O=C1c2ccccc2C(=O)N1CC1CCCO1 (stereo unspecified) | 110 | -8 | -9 | -17 | -19 | 17
CCC(C)NC(=O)C1CCCN(C(=O)Nc2ccc(F)cc2)C1 (stereo unspecified) | 295* | -9 | -12 | . | . | .
COc1ccc(/C=N/NC(=O)c2csc(-n3nc(C)cc3C(F)(F)F)n2)cc1 | . | . | . | 11 | 6 | -11
Cc1[nH]n(-c2ccccc2)c(=O)c1/C=N/n1c(C)nc2ccccc2c1=O | 101 | -6 | -8 | 6 | 13 | -6
O=C(CSc1nnc(Cc2cc(=O)[nH]c(=O)[nH]2)n1-c1ccc(Cl)cc1)NCC1CCCO1 (stereo unspecified) | 133 | 0 | -7 | 4 | 4 | -4
O=C(CN(Cc1ccccc1)S(=O)(=O)c1ccc(Br)cc1)NCc1ccco1 | 76 | -1 | -11 | -10 | 5 | 10
O=C(CSc1nc2c(cnn2-c2ccccc2)c(=O)[nH]1)c1ccc(Cl)cc1 | 329* | 14 | 8 | 8 | -14 | -8
O=C(Nc1cccc(NC(=O)c2ccc(-c3ccc(Br)cc3)o2)c1)c1ccco1 | 108 | 71*[fluorescence artefact?] | 22 | -32 | -34 | 32
COc1cccc(-c2cc(C(=O)NCCCn3ccnc3)no2)c1 | 106 | -6 | -1 | 1 | 2 | -1
COc1cccc(-c2nnc3sc(-c4cccs4)nn23)c1 | 251* | 17 | 8 | . | . | .
O=C(O)c1coc2ccccc12 | 111 | 1 | 0 | -57 | -18 | 57*
CCn1c(SCC(=O)Nc2ccc(C(=O)OC)cc2)nnc1-c1cccs1 | 304*[fluorescence artefact?] | -2 | 10 | -22 | -9 | 22

Screens: PubChem, several laboratories
